The values below come from PubChem BioAssay (Tox21).

SMILES strings stand for the structures. Results filed as inconclusive are left out. Entries that show only a call come without a potency. Calls of active or inactive are those of the source. Calls follow the shape of the full dose curve.

Sequence of Acetylcholinesterase (Homo sapiens) (P22303 whole entry, looked up): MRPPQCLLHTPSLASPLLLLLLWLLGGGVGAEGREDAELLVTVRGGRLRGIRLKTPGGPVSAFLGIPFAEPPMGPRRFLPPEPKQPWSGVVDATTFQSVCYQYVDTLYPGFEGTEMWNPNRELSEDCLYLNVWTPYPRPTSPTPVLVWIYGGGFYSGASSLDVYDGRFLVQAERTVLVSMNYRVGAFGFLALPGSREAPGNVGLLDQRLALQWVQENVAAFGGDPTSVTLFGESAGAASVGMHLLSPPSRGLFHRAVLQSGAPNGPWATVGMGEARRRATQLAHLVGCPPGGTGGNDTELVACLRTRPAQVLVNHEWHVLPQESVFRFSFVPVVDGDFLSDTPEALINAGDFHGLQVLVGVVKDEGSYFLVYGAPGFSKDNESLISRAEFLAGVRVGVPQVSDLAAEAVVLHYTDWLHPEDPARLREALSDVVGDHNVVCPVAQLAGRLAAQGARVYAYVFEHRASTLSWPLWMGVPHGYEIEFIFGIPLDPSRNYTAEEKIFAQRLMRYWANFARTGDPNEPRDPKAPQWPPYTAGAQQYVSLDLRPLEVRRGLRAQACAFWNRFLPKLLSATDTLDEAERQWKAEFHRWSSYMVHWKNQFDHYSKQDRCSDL

In one experiment the target is Acetylcholinesterase (Homo sapiens) (UniProt P22303). The experiment can be described thus: Acetylcholinesterase (AChE) small molecule antagonists: enzyme-based qHTS assay (AID 1347397). Also: nearly all actives have a fitted effect of over 55% in size. The conditions noted are these: Potency: AChE enzyme activity inhibition; outcome: AChE enzyme activity inhibition; series mostly up to 115 µM. The method, boiled down:
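In this quantitative HTS, compounds from the Tox21 10K collection were preincubated 30 min at ambient temperature with recombinant human AChE dispensed at 50 mU/mL. Hydrolysis of acetylthiocholine was then followed for 10 min by DTNB colour development.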
On to `O=[N+]([O-])c1cccc(I)c1`, for which the Potency entry is “inactive”.
Turning to `OC1CCCCC1c1ccccc1` (stereo not drawn), the Potency entry was “inactive”.
`Cc1ccc(C(N)=O)cc1N`: the Potency entry is “inactive”.
Turning to `CC(=O)OCC(C)OC(C)=O` (stereo not drawn), the Potency entry was “inactive”.
The same measure, in the same setting: in the case of `C=CC(=O)OCCOCC(CC)(COCCOC(=O)C=C)COCCOC(=O)C=C` it was “inactive”; in that of `c1ccc(-c2nc[nH]c2-c2ccccc2)cc1`, “inactive”.
Take `NC1CCN(c2nc3c(cc2F)c(=O)c(C(=O)O)cn3-c2ccc(F)cc2F)C1` (stereo not drawn): the Potency entry is “inactive”.
Same read-out and setting: as for `CC(=O)CC(=O)Nc1ccc2[nH]c(=O)[nH]c2c1`, the entry is “inactive”; as for `CCCCc1ccc(N)cc1`, “inactive”; as for `CC(C)CCOCc1ccccc1`, “inactive”.
For the compound `Nc1ccc(F)c([N+](=O)[O-])c1`, the Potency entry is “inactive”.
Turning to `NCC(=O)O`, the activity change, negative = inhibition was 0.147% [at 23.6 µM] (inactive).
Take `CCOc1ccc(N)c([N+](=O)[O-])c1`: the Potency entry was “inactive”.
As to `Cc1cccc2nccnc12`, the Potency entry was “inactive”.
Still for that read-out and setting: as for `O=C(O)COc1ccc2ccccc2c1`, the entry is “inactive”; as for `Cc1cc(S(=O)(=O)O)ccc1N=Nc1c(O)ccc2ccccc12`, “inactive”.
As to `COC(C)=O`, the Potency entry was “inactive”.
In the case of `CN1C(C)(C)CCCC1(C)C`, the Potency result is “inactive”.
Same read-out and setting: in the case of `Cc1cc(C)c(C=O)c(C)c1` it was “inactive”.
Take `CCOC(=O)/C=C(C)/C=C/C=C(C)/C=C/c1c(C)cc(OC)c(C)c1C`: the Potency entry is “inactive”.
Take `CC1CCCO1` (stereo not drawn): the Potency result is “inactive”.
With `CCC(=O)/C=C/c1ccc(OC)cc1`, the Potency result was “inactive”.
`O=C(NCCO[N+](=O)[O-])c1cccnc1`: the Potency entry is “inactive”.
Same read-out and setting: in the case of `CC(=O)OCC(=O)[C@@]1(O)CC[C@H]2[C@@H]3CCC4=CC(=O)C=C[C@]4(C)[C@@]3(F)[C@@H](O)C[C@@]21C` it was “inactive”; in that of `CC(=O)Nc1cccc(C)c1`, “inactive”.
As for `CN(C)CCc1c[nH]c2ccc(CS(=O)(=O)N3CCCC3)cc12`, the Potency entry is “inactive”.
With `CC(C)[N+](C)(C)CC(O)COc1cccc2ccccc12` (stereo not drawn), the Potency entry is “inactive”.
Same read-out and setting: in the case of `CC(C)(C)c1nnc(NS(=O)(=O)c2ccc(N)cc2)s1` it was “inactive”; in that of `Cc1ccc(C(C)NC(=O)[C@@H](NC(=O)OC(C)C)C(C)C)cc1` (stereo partly drawn), “inactive”.
For `CC(C)Nc1nc(N)nc(Cl)n1`, the Potency entry is “inactive”.
Regarding `C=CCOc1ccccc1OCC(O)CNC(C)C` (stereo not drawn), the call was inactive.
As for `O=C(Nc1ccccc1)c1ccccc1O`, the Potency result was “inactive”.
Still for that read-out and setting: in the case of `O=C(Cl)c1cccc([N+](=O)[O-])c1` it was “inactive”; in that of `CC12CC3CC(C)(C1)CC(N)(C3)C2`, “inactive”.
With `CCCc1ccc(O)c(OC)c1`, the Potency entry was “inactive”.
Still for that read-out and setting: in the case of `CC(C)COC(=O)CC(C(=O)OCC(C)C)S(=O)(=O)O` (stereo not drawn) it was “inactive”; in that of `O=c1[nH]sc2ccccc12`, “inactive”; in that of `O=C1c2ccccc2C(=O)C1(O)O`, “inactive”.
Take `CC(C)=CCNc1ncnc2c1ncn2[C@@H]1O[C@H](CO)[C@@H](O)[C@H]1O`: the Potency result was “inactive”.

A further experiment shares this target. The experiment can be described thus: Acetylcholinesterase (AChE) small molecule antagonists: fluorescence cell-based qHTS assay (AID 1347398). Also: nearly all actives have a fitted effect of over 50% in size. The conditions noted are these: SH-SY5Y cells; Potency: AChE activity; outcome: AChE activity; series mostly up to 115 µM. The method, boiled down:
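Cells (SH-SY5Y) attached overnight, were dosed with compound or DMSO vehicle for 30 min at 37 C, and then incubated 40 min at room temperature with acetylthiocholine and Thiolite Green; green fluorescence indexed AChE activity.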
As for `O=[N+]([O-])c1cccc(I)c1`, the Potency entry is “inactive”.
On to `OC1CCCCC1c1ccccc1` (stereo not drawn), for which the Potency result is “inactive”.
Consider `Cc1ccc(C(N)=O)cc1N`, for which the Potency result was “inactive”.
As for `CC(=O)OCC(C)OC(C)=O` (stereo not drawn), the Potency result was “inactive”.
Regarding `C=CC(=O)OCCOCC(CC)(COCCOC(=O)C=C)COCCOC(=O)C=C`, the Potency entry is “inactive”.
`c1ccc(-c2nc[nH]c2-c2ccccc2)cc1`: the Potency result was “inactive”.
With `NC1CCN(c2nc3c(cc2F)c(=O)c(C(=O)O)cn3-c2ccc(F)cc2F)C1` (stereo not drawn), the Potency result is “inactive”.
On the same count and under the same terms, as for `CC(=O)CC(=O)Nc1ccc2[nH]c(=O)[nH]c2c1`, the entry is “inactive”.
In the case of `CCCCc1ccc(N)cc1`, the Potency entry was “inactive”.
Still for that read-out and setting: in the case of `CC(C)CCOCc1ccccc1` it was “inactive”; in that of `Nc1ccc(F)c([N+](=O)[O-])c1`, “inactive”.
With `NCC(=O)O`, the activity change, negative = inhibition was 6.61% [at 23.8 µM] (inactive).
With `CCOc1ccc(N)c([N+](=O)[O-])c1`, the Potency entry was “inactive”.
As to `Cc1cccc2nccnc12`, the Potency entry was “inactive”.
With `O=C(O)COc1ccc2ccccc2c1`, the Potency entry was “inactive”.
As for `Cc1cc(S(=O)(=O)O)ccc1N=Nc1c(O)ccc2ccccc12`, the Potency result was “inactive”.
For the compound `COC(C)=O`, the Potency entry is “inactive”.
Take `CN1C(C)(C)CCCC1(C)C`: the Potency entry is “inactive”.
With `Cc1cc(C)c(C=O)c(C)c1`, the Potency entry was “inactive”.
Take `CCOC(=O)/C=C(C)/C=C/C=C(C)/C=C/c1c(C)cc(OC)c(C)c1C`: the Potency result was “inactive”.
In the case of `CC1CCCO1` (stereo not drawn), the Potency entry was “inactive”.
Take `CCC(=O)/C=C/c1ccc(OC)cc1`: the Potency result was “inactive”.
Still for that read-out and setting: in the case of `O=C(NCCO[N+](=O)[O-])c1cccnc1` it was “inactive”; in that of `CC(=O)OCC(=O)[C@@]1(O)CC[C@H]2[C@@H]3CCC4=CC(=O)C=C[C@]4(C)[C@@]3(F)[C@@H](O)C[C@@]21C`, “inactive”.
Turning to `CC(=O)Nc1cccc(C)c1`, the Potency result is “inactive”.
For `CN(C)CCc1c[nH]c2ccc(CS(=O)(=O)N3CCCC3)cc12`, the Potency result was “inactive”.
With `CC(C)[N+](C)(C)CC(O)COc1cccc2ccccc12` (stereo not drawn), the Potency result was “inactive”.
For `CC(C)(C)c1nnc(NS(=O)(=O)c2ccc(N)cc2)s1`, the Potency result is “inactive”.
Still for that read-out and setting: in the case of `Cc1ccc(C(C)NC(=O)[C@@H](NC(=O)OC(C)C)C(C)C)cc1` (stereo partly drawn) it was “inactive”.
In the case of `CC(C)Nc1nc(N)nc(Cl)n1`, the Potency result was “inactive”.
Regarding `C=CCOc1ccccc1OCC(O)CNC(C)C` (stereo not drawn), the outcome was inactive.
With `O=C(Nc1ccccc1)c1ccccc1O`, the Potency entry was “inactive”.
On to `O=C(Cl)c1cccc([N+](=O)[O-])c1`, for which the Potency entry was “inactive”.
Still for that read-out and setting: as for `CC12CC3CC(C)(C1)CC(N)(C3)C2`, the entry is “inactive”; as for `CCCc1ccc(O)c(OC)c1`, “inactive”.
With `CC(C)COC(=O)CC(C(=O)OCC(C)C)S(=O)(=O)O` (stereo not drawn), the Potency result was “inactive”.
In the case of `O=c1[nH]sc2ccccc12`, the Potency entry was “inactive”.
On to `O=C1c2ccccc2C(=O)C1(O)O`, for which the Potency entry was “inactive”.
For `CC(C)=CCNc1ncnc2c1ncn2[C@@H]1O[C@H](CO)[C@@H](O)[C@H]1O`, the Potency result is “inactive”.
